# Pf growth 48h: inhibits P. falciparum growth in the first generation, 48 h; P. falciparum luciferase growth in erythrocytes, 48 h; Potency, µM (doses to about 28.7 µM), for the others: at the highest dose activity change, negative = inhibition, most hits filed as inhibitors; actives 5.9% (n = 310,000); note: potency is the fitted concentration of half-maximal effect; % is set by controls: 0 for no effect and ±100 for the full control effect
#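 Parasite viability was followed by luminescence of a genomically integrated firefly luciferase. Cultures held 0.1% parasitemia at 2% hematocrit (final), incubated under 5% CO2 at 37 C.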
# Shiga toxin inh: Shiga toxin inhibition | actives 9.2% (n = 290,000) | inhibition, % at 38.7 µM | AID 2315 | Vero cells, Shiga toxin protein synthesis inhibition reporter; in the data active = inhibition mostly above about 28%, no sharp cut-off; inactive = mostly below about 43%; note: 0% is about no effect
# CHX counter: counter-screen hit for Shiga toxin inhibitors, cycloheximide; cell reporter, cycloheximide protein synthesis inhibition counterscreen; max response, %; actives 12% (n = 300,000); AID 2314; in the data active = max response mostly above about 13%, no sharp cut-off; inactive = mostly below about 14%; note: read at 38.3 µM for the half of the compounds with a filed dose; 0% is about no effect
# MARV entry inh: inhibitors of Marburg virus binding or cell entry. actives 1.8% (n = 300,000). Marburg virus pseudotyped entry inhibition, cell reporter. Potency, µM (highest dose often 37.8 µM), without a hit: at the highest dose activity change, negative = inhibition, hits mostly inhibitors; calls by dose curve; tested in HEK293 cells; note: potency is the fitted concentration of half-maximal effect; % is set by controls: 0 for no effect and ±100 for the full control effect
# Pf growth 96h: P. falciparum growth inhibition at 96 hour, primary screen for plastid delayed-death inhibitors. actives 6.9% (n = 320,000). Potency, µM (doses to about 28.7 µM), inactives show at the top dose activity change, negative = inhibition, hits mostly inhibitors. P. falciparum luciferase reporter growth, 96 h; note: potency is the fitted concentration of half-maximal effect; % is set by controls: 0 for no effect and ±100 for the full control effect
#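 Infected RBCs, 2% Hct / 0.05% parasitemia final; luciferase-reporter P. falciparum; cpd 96 h, 37 C, 5% CO2; luciferase detection reagent; luminescence.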
# Lassa entry inh: inhibitors of Lassa virus binding or cell entry; Potency, µM (highest dose often 37.9 µM), for the others: at the top dose activity change, negative = inhibition, actives largely listed as inhibitors; Lassa virus pseudotype entry inhibition, cell reporter; actives 1.2% (n = 300,000); calls by dose curve; tested in HEK293 cells; note: potency is the fitted concentration of half-maximal effect; % is set by controls: 0 for no effect and ±100 for the full control effect; nearly all actives have a fitted effect of over 50% in size
# The depositor's hits bear a star; i = inactive; ? = inconclusive; / = no result shown; + = active, no number; [ ] = dose if it differs, or a comment. A selection: hits, their analogues and other compounds. The true share with any hit is near 19%. Unless noted, calls come from the whole dose curve; as a rule, active = well fitted inhibition curve with a large enough effect; inconclusive = small, poorly fitted or top-dose-only effect, or another doubt; inactive = no such curve, though single readings can be large or run the other way.
SMILES,Pf growth 48h,Shiga toxin inh,CHX counter,MARV entry inh,Pf growth 96h,Lassa entry inh
CCOc1ccc(S(=O)(=O)N2CCCCC2)cc1NC(=O)Cc1ccsc1,10µM*,/,/,-4%,12µM*,?
Cc1cccc2c1cnn2C(=O)Nc1ccc(Br)cc1F,92%,22,7,/,-4%,/
Cc1ccc(N)cc1N,19%,/,/,/,?,/
CCOC(=O)Cn1cnc2c(cnn2-c2ccc(OC)cc2)c1=O,8%,60*,29*,?,?,3%[46.1 µM]
CC(C)(C)NC(=O)CSc1nnnn1C(C)(C)C,15%,32*,25*,26%,6%,9%
Cc1ccc(N=Nc2c(N)n(-c3ccccc3)[nH]c2=O)cc1,193%,122*,38*,?,39%,?
CCCc1cc(=O)[nH]c2nnc(SCC(=O)Nc3ccc4c(c3)OCCO4)n12,21%,/,/,?,41%,14%
COc1cc(CN(C(=O)c2oc3ccccc3c2C)C2CCS(=O)(=O)C2)cc(OC)c1OC (stereo not given),/,/,/,-19%[46.1 µM],/,-20%[46.1 µM]
CC(C)(C)c1ccc(/C=C/C(=O)NC2=NCCS2)cc1,-2%,+,54*,-27%,-13%,14µM*
CN(C)C(=O)CSc1nnc(-c2cccnc2)n1-c1ccccc1,/,19,1,/,?,/
O=C(CSc1nnc(NC(=O)c2ccccc2F)s1)NCc1ccco1,118%,79*,35*,-25%,174%,?
COc1ccccc1C(O)Cc1nc2ccccc2n1C (stereo not given),/,108*,63*,?,-25%,-2%
Cc1cc(C)nc(SCCS(=O)(=O)Cc2ccc(Cl)cc2)n1,4%,-9,6,-14%,10µM*,-8%
COc1ccc(C(=O)Nc2cc(C)cc(C)c2)cc1S(=O)(=O)N1CCOCC1,-8%,-16,9,-18%,15%,2%
Cc1ccc(-c2cc(C(=O)Nc3cccc(S(=O)(=O)N(C)C)c3)c3ccccc3n2)o1,?,-6,14,?,?,-24%
COc1cccc(CNC(=O)CCC2CCCN(C(=O)c3cc4ccccc4o3)C2)c1 (stereo not given),196%,68*,48*,11µM*,?,?
Cc1ccc(N(CCC#N)C(=O)COC(=O)C2=COCCO2)cc1,?,/,/,-3%,8%,11%
Cc1ncoc1C(=O)Nc1ccc2c(c1)OCCO2,158%,77*,47*,-2%,i,-29%
Cc1cccc(NC(=S)NNC(=O)c2sccc2C)c1,141%,107,25*,?,/,2%
O=C(O)CCCC(=O)Nc1ccc(C(=O)N2CCCCC2)c(Cl)c1,5%,-5,-4,7%,/,7%
CC1=NN(c2ccccc2)C(c2ccco2)C1 (stereo not given),/,/,/,?,/,23%[46.1 µM]
O=C(COC(=O)C1CC1)NCCc1ccc(Cl)cc1,-27%,/,/,?,30%,13%
Cc1c(Cl)ccc2c1NC(=O)[C@]21[C@@H]2C(=O)N(Cc3ccccc3)C(=O)[C@@H]2[C@@H]2CCCN21,?,-4,-3,?,/,1%
Cc1ccc(NC(=O)C2CCCN2C(=O)NC2CCCCC2)c(C)c1 (stereo not given),17%,-13,6,-5%,?,5%
COC(=O)c1sc(NC(=O)COc2ccc(OC)cc2)nc1C,/,/,/,-9%,/,-21%
SMILES,Pf growth 48h,Shiga toxin inh,CHX counter,MARV entry inh,Pf growth 96h,Lassa entry inh
CCOC(=O)N1CCN(CC(=O)Nc2cc(OCC)ccc2OCC)CC1,?,11,-1,-18%,/,-27%
CC1=C(C(=O)Nc2ccc(C)cc2)C(c2cccs2)NC(=S)N1 (stereo not given),-3%,22,19*,22%,52%,-3%
N#CCN(CC#N)C(=O)C1c2ccccc2Oc2ccccc21,-5%,20,-3,3%[46.1 µM],2.9µM*,?
O=C1/C(=C/c2cccc(O)c2)SC(=S)N1CC1CCCO1 (stereo not given),?,72*,32*,-1%[46.1 µM],-13%,-13%
COc1cc(OC)cc(C(=O)NC2CC(C)(C)NC(C)(C)C2)c1,?,-7,4,7%,6%,10%
CCc1cccc(NC(=O)Nc2ccc(Oc3ccc4nc(NC(=O)OC)[nH]c4c3)cc2)c1,/,/,/,/,/,13µM*
